Compounds without any hit were thinned out: in the full panel of roughly 79,000, 15% have a hit. A number with no mark means an inactive call. Activity calls are given as the source filed them. Rule as the data show it: active = growth inhibition above about 70%; inactive = the rest.
Assay: NCI Yeast Anticancer Drug Screen. Data for the mec2-1 strain (AID 157)
Details: S. cerevisiae mec2-1 strain, at 3.7 µM, hits give high values
In short: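 Strain: mec2-1 (DNA repair/cell cycle alteration). Compound exposure, then growth measured; inhibition expressed relative to vehicle.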
In the case of S=C(S)NN1CCOCC1, the growth inhibition is reported as 60%. For COc1cc2c3c(cccc3c1)C(=O)N(CCN(C)C)C2=O, the growth inhibition was -11%. COC(=O)C1=C(C)NC(C)=C(C(=O)OCCCN2CCC(c3ccccc3)(c3ccccc3)CC2)C1c1cccc([N+](=O)[O-])c1 (stereo not given) showed a growth inhibition of 16%. c1ccc2c(c1)Oc1cccc3cccc-2c13 gave a growth inhibition of 4%. Compound CN(C)CCOc1ccc2c(c1)C/C(=C/c1ncc([N+](=O)[O-])n1C)C2=O has a growth inhibition of 30%. For Cc1ccc(CCC2=CCCc3c2ccc2ccccc32)cc1, the growth inhibition was -5%. CNC(=O)OCc1c(COC(=O)NC)c(-c2ccc(Cl)c(Cl)c2)n2c1CCC2 showed a growth inhibition of -47%. Compound Clc1ccccc1C1OC1c1ccccc1Cl (stereo not given) has a growth inhibition of -86%. With O=[N+]([O-])c1cc(CCl)ccc1CCl the growth inhibition was 6%. O=C1C=CC(=O)c2c(O)c(Nc3ccc(OC(F)(F)F)cc3)c(Cl)c(O)c21 gave a growth inhibition of -3%. With S=c1[nH]nc(Nc2ccc(Cl)cc2)s1 the growth inhibition was -1%. Cn1ccnc1Oc1ccc(Cl)cc1 gave a growth inhibition of 0%. For BrCc1cccc2ccc3cccc(CBr)c3c12, the growth inhibition was -1%. With O=C1c2ccccc2-c2nc3ccccc3nc21 the growth inhibition was -54%. Compound CCCCCCCCCCCCCCCCCCNC has a growth inhibition of 3%. Work on Oc1ccc(NCn2c(=S)sc3ccccc32)cc1 yielded a growth inhibition of 27%. In the case of O=C1C2CC[C@@H]3C(=O)C(Cl)(Cl)[C@@H]3CCC2C1(Cl)Cl (stereo not given in full), the growth inhibition is reported as 6%. With CC[n+]1ccc2c(C)c3[nH]c4ccc(O)cc4c3c(C)c2c1 the growth inhibition was -1%. Cc1ccc(-n2cc(-c3ccc(Cl)cc3)c(C#N)c2N)cc1 gave a growth inhibition of -8%. CC(=O)[O][Bi]([c]1ccccc1)[c]1ccccc1 showed a growth inhibition of 30%. Work on CC1=C(SCCO)C(=O)c2ccccc2C1=O yielded a growth inhibition of -1%. With C/C(=N\O)C1CC2C=C(C#N)C1N(Cc1ccccc1)C2 (stereo not given) the growth inhibition was 3%. Work on CC(Br)C(=O)c1ccc2cc(Br)c3ccccc3c2c1 (stereo not given) yielded a growth inhibition of 4%. Work on Nc1nc(-c2cccnc2)cc(-c2cc(-c3cccnc3)nc(N)n2)n1 yielded a growth inhibition of 2%. With CC(C)=CC(=O)O[C@@H]1CC(C)(C)CC2C3=CCC4[C@]56CC[C@](O)(OC5)C(C)(C)C6CC[C@@]4(C)C3(C)CC[C@]21C(=O)O (stereo not given in full) the growth inhibition was 31%. Compound CCC(C)COC(=O)c1ccc(N=Cc2ccc(C=Nc3ccc(C(=O)OCC(C)CC)cc3)cc2)cc1 (stereo not given) has a growth inhibition of -2%. With Oc1cccc2c(Cl)ccnc12 the growth inhibition was 63%. For O=C(O)c1cccc(-c2c3ccc(=O)cc-3oc3cc(O)ccc23)c1, the growth inhibition was 14%. Work on CN(CCc1ccccn1)c1ccc2c(c1)Cc1ccccc1-2 yielded a growth inhibition of 8%. For Cc1cc(S(=O)(=O)/N=C(/NN)NNc2cccc(C(F)(F)F)n2)c(S)cc1Cl, the growth inhibition was 2%. In the case of O=C1C2C(C(=O)N1c1ccc(OCc3ccccc3)cc1)C1c3ccccc3C2C2CCCCN21 (stereo not given), the growth inhibition is reported as -6%. Nc1ccccc1CC(O)C(=O)O (stereo not given) showed a growth inhibition of 8%. With O=C(O)C1CCCCC1c1c2ccc(=O)c(O)c-2oc2c(O)c(O)ccc12 (stereo not given) the growth inhibition was -32%. Cc1ccc2ccc(O)cc2c1 gave a growth inhibition of -33%. In the case of O=C1C(=O)c2ccccc2C=C1[N+](=O)[O-], the growth inhibition is reported as 5%. COC(=O)c1ccc(NCC2=CC(=O)C=CC2=O)cc1O gave a growth inhibition of 17%. C(CCSC1=NCCN1)CSC1=NCCN1 (tested in a mixture with another compound) gave a growth inhibition of 28%. In the case of N#Cc1c(N)[nH]c2ccc(Sc3ccccc3)cc12, the growth inhibition is reported as 2%. CCNc1nnc(CSc2nc(-c3ccccc3)c(-c3ccccc3)[nH]2)s1 gave a growth inhibition of 0%. For CC[C@@]1(O)C(=O)OCc2c1cc1n(c2=O)Cc2cc3c(N)cccc3nc2-1, the growth inhibition was -1%.

Same assay, conditions: S. cerevisiae mec2-1 strain, at 5.0 µM (retest, dose inferred, filed as 0.5), hits give high values
With S=C(S)NN1CCOCC1 the growth inhibition was 65%. Compound COc1cc2c3c(cccc3c1)C(=O)N(CCN(C)C)C2=O has a growth inhibition of 8%. Work on COC(=O)C1=C(C)NC(C)=C(C(=O)OCCCN2CCC(c3ccccc3)(c3ccccc3)CC2)C1c1cccc([N+](=O)[O-])c1 (stereo not given) yielded a growth inhibition of 9%. In the case of c1ccc2c(c1)Oc1cccc3cccc-2c13, the growth inhibition is reported as 99% (active). With CN(C)CCOc1ccc2c(c1)C/C(=C/c1ncc([N+](=O)[O-])n1C)C2=O the growth inhibition was 30%. For Cc1ccc(CCC2=CCCc3c2ccc2ccccc32)cc1, the growth inhibition was 44%. CNC(=O)OCc1c(COC(=O)NC)c(-c2ccc(Cl)c(Cl)c2)n2c1CCC2 gave a growth inhibition of -5%. For Clc1ccccc1C1OC1c1ccccc1Cl (stereo not given), the growth inhibition was 55%. O=[N+]([O-])c1cc(CCl)ccc1CCl showed a growth inhibition of -7%. For O=C1C=CC(=O)c2c(O)c(Nc3ccc(OC(F)(F)F)cc3)c(Cl)c(O)c21, the growth inhibition was 9%. Work on S=c1[nH]nc(Nc2ccc(Cl)cc2)s1 yielded a growth inhibition of -49%. With Cn1ccnc1Oc1ccc(Cl)cc1 the growth inhibition was -46%. BrCc1cccc2ccc3cccc(CBr)c3c12 showed a growth inhibition of -5%. With O=C1c2ccccc2-c2nc3ccccc3nc21 the growth inhibition was 83% (active). Work on CCCCCCCCCCCCCCCCCCNC yielded a growth inhibition of 50%. Oc1ccc(NCn2c(=S)sc3ccccc32)cc1 showed a growth inhibition of 63%. With O=C1C2CC[C@@H]3C(=O)C(Cl)(Cl)[C@@H]3CCC2C1(Cl)Cl (stereo not given in full) the growth inhibition was -2%. In the case of CC[n+]1ccc2c(C)c3[nH]c4ccc(O)cc4c3c(C)c2c1, the growth inhibition is reported as 1%. Compound Cc1ccc(-n2cc(-c3ccc(Cl)cc3)c(C#N)c2N)cc1 has a growth inhibition of -3%. CC(=O)[O][Bi]([c]1ccccc1)[c]1ccccc1 showed a growth inhibition of 19%. In the case of CC1=C(SCCO)C(=O)c2ccccc2C1=O, the growth inhibition is reported as -22%. Work on C/C(=N\O)C1CC2C=C(C#N)C1N(Cc1ccccc1)C2 (stereo not given) yielded a growth inhibition of -16%. With CC(Br)C(=O)c1ccc2cc(Br)c3ccccc3c2c1 (stereo not given) the growth inhibition was -5%. Nc1nc(-c2cccnc2)cc(-c2cc(-c3cccnc3)nc(N)n2)n1 gave a growth inhibition of 24%. CC(C)=CC(=O)O[C@@H]1CC(C)(C)CC2C3=CCC4[C@]56CC[C@](O)(OC5)C(C)(C)C6CC[C@@]4(C)C3(C)CC[C@]21C(=O)O (stereo not given in full) gave a growth inhibition of 27%. With CCC(C)COC(=O)c1ccc(N=Cc2ccc(C=Nc3ccc(C(=O)OCC(C)CC)cc3)cc2)cc1 (stereo not given) the growth inhibition was 13%. In the case of Oc1cccc2c(Cl)ccnc12, the growth inhibition is reported as 99% (active). With O=C(O)c1cccc(-c2c3ccc(=O)cc-3oc3cc(O)ccc23)c1 the growth inhibition was 94% (active). For CN(CCc1ccccn1)c1ccc2c(c1)Cc1ccccc1-2, the growth inhibition was 5%. Work on Cc1cc(S(=O)(=O)/N=C(/NN)NNc2cccc(C(F)(F)F)n2)c(S)cc1Cl yielded a growth inhibition of -7%. With O=C1C2C(C(=O)N1c1ccc(OCc3ccccc3)cc1)C1c3ccccc3C2C2CCCCN21 (stereo not given) the growth inhibition was -5%. For Nc1ccccc1CC(O)C(=O)O (stereo not given), the growth inhibition was 3%. In the case of O=C(O)C1CCCCC1c1c2ccc(=O)c(O)c-2oc2c(O)c(O)ccc12 (stereo not given), the growth inhibition is reported as -7%. Compound Cc1ccc2ccc(O)cc2c1 has a growth inhibition of -10%. O=C1C(=O)c2ccccc2C=C1[N+](=O)[O-] gave a growth inhibition of 8%. Work on COC(=O)c1ccc(NCC2=CC(=O)C=CC2=O)cc1O yielded a growth inhibition of 13%. C(CCSC1=NCCN1)CSC1=NCCN1 (tested in a mixture with another compound) gave a growth inhibition of 43%. For N#Cc1c(N)[nH]c2ccc(Sc3ccccc3)cc12, the growth inhibition was -22%. With CCNc1nnc(CSc2nc(-c3ccccc3)c(-c3ccccc3)[nH]2)s1 the growth inhibition was -8%. Compound CC[C@@]1(O)C(=O)OCc2c1cc1n(c2=O)Cc2cc3c(N)cccc3nc2-1 has a growth inhibition of 2%.
